# PubChem BioAssay (NCI)
# About 79,000 compounds went through this panel and 15% of them were active in at least one assay; those are over-represented in the sample as a whole. A number with no mark means an inactive call. Activity calls are given as the source filed them. Rule as the data show it: active = growth inhibition above about 70%; inactive = the rest.
# Assays:
# [1] = NCI Yeast Anticancer Drug Screen. Data for the rad50 strain (AID 155);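 also: 0% = growth of vehicle-only cultures of the same strain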; conditions: S. cerevisiae rad50 strain growth inhibition, stronger effect = higher value
# Method in brief: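 Readout: growth inhibition relative to vehicle-treated cultures. Compound exposure was carried out in a genetically defined yeast strain deficient in DNA damage repair.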
# [2] = NCI Yeast Anticancer Drug Screen. Data for the mec2-1 strain (AID 157); conditions: S. cerevisiae mec2-1 strain, stronger effect = higher value
# Method in brief: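 Using mec2-1 yeast: add compound, measure growth, express inhibition versus vehicle-treated cultures.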
# [3] = NCI Yeast Anticancer Drug Screen. Data for the sgs1 mgt1 strain (AID 161);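 also: 0% = growth of cultures given vehicle only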; conditions: S. cerevisiae sgs1 mgt1 strain, stronger effect = higher value
# Method in brief: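 Growth of a repair-deficient yeast mutant was monitored after compound treatment and expressed as inhibition relative to vehicle-treated cultures.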
# [4] = NCI Yeast Anticancer Drug Screen. Data for the cln2 rad14 strain (AID 165);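 also: 0% = growth equal to vehicle treated cultures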; conditions: S. cerevisiae cln2 rad14 strain, stronger effect = higher value
# Method in brief: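 Yeast strain cln2 rad14, bearing defects in cell cycle control and DNA repair, serves as the test system; values reflect growth inhibition compared with vehicle.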
# [5] = NCI Yeast Anticancer Drug Screen. Data for the bub3 strain (AID 167); conditions: S. cerevisiae bub3 mutant strain, stronger effect = higher value
# Method in brief: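 Readout: yeast growth inhibition, expressed relative to vehicle-only wells. The test organism is a mutant strain from a panel with lesions in DNA repair or checkpoint genes.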
# [6] = NCI Yeast Anticancer Drug Screen. Data for the mlh1 rad18 strain (AID 175); conditions: S. cerevisiae mlh1 rad18 strain growth inhibition, stronger effect = higher value
# Method in brief: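 Steps: expose repair-defective yeast to compound; measure growth; express inhibition against vehicle-treated controls.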
# [7] = at 5.0 µM (retest, dose inferred, filed as 0.5)
# [8] = at 50.0 µM (retest, dose inferred, filed as 5.0)
Structure (SMILES),"growth inhibition [1, 7]","growth inhibition [1, 8]",growth inhibition ([1]; at 50.0 µM),"growth inhibition [2, 7]","growth inhibition [2, 8]",growth inhibition ([2]; at 50.0 µM),"growth inhibition [3, 7]","growth inhibition [3, 8]",growth inhibition ([3]; at 50.0 µM),"growth inhibition [4, 7]","growth inhibition [4, 8]",growth inhibition ([4]; at 50.0 µM),"growth inhibition [5, 7]","growth inhibition [5, 8]",growth inhibition ([5]; at 50.0 µM),"growth inhibition [6, 7]","growth inhibition [6, 8]",growth inhibition ([6]; at 50.0 µM)
CC(C)(C)N=C=NC(c1ccccc1)(c1ccccc1)c1ccccc1,-3%,-21%,-1.9%,-9%,-7%,-6.1%,-6%,-24%,2.45%,-1%,-18%,42.5%,-6%,-22%,4.5%,11%,1%,-3.25%
CCCCCNC(=O)C1C(=O)N(CCCCC)C(=O)/C1=N\N (stereo not given),-1%,-1%,-5%,-3%,2%,29.8%,2%,3%,1.7%,1%,-3%,79.7% (active),5%,-3%,30.8%,-1%,-4%,-13.5%
CC1(C)CCC(C)(C)c2cc(C(=O)Nc3ccc(C(=O)O)cc3)ccc21,21%,99% (active),-12.2%,22%,96% (active),-18.1%,20%,99% (active),0.8%,36%,97% (active),-8.75%,13%,98% (active),4%,34%,97% (active),5.75%
CCC[CH2][Sn]([CH2]CCC)([O]N(C)C(=O)c1ccc(Br)cc1)[O]N(C)C(=O)c1ccc(Br)cc1,63%,98% (active),89.5% (active),87% (active),99% (active),90.2% (active),33%,95% (active),92.8% (active),27%,98% (active),90.7% (active),37%,97% (active),90.7% (active),90% (active),98% (active),90.5% (active)
CCCCCC[C@@H](O)C/C=C\CCCCCCCC(=O)OCCCC,-2%,-7%,23.6%,-4%,-7%,26.1%,-1%,-5%,23.6%,-3%,-8%,75.8% (active),-6%,-7%,24.6%,0%,1%,23.9%
CC(=O)CC(C)=O.CCN(CC)CC[C-]=O.[Pd+2],1%,54%,66.9%,8%,33%,70.8% (active),-5%,22%,73.5% (active),21%,32%,9.6%,-1%,33%,76.5% (active),0%,54%,74.9% (active)
Clc1ccc(/C(=C/c2ccccc2)Cn2ccnc2)cc1,88% (active),93% (active),75.6% (active),64%,86% (active),78.8% (active),86% (active),90% (active),75% (active),85% (active),83% (active),70.5% (active),70% (active),93% (active),81% (active),83% (active),90% (active),78.5% (active)
Oc1c(Cl)cc(Cl)cc1C=NCCSc1ccc(Cl)cc1,33%,99% (active),92.2% (active),30%,99% (active),93.8% (active),27%,99% (active),94.8% (active),23%,99% (active),93.2% (active),45%,99% (active),93.9% (active),49%,99% (active),92.7% (active)
Nc1cc(Cl)ccc1S,79% (active),48%,99.5% (active),99% (active),89% (active),99.5% (active),83% (active),47%,99.5% (active),25%,53%,99% (active),31%,91% (active),99.3% (active),83% (active),75% (active),99.5% (active)
Cc1ccc(-c2ccccc2)n1-c1cc(Cl)ccc1O,12%,99% (active),99% (active),4%,99% (active),99.2% (active),-1%,99% (active),99.2% (active),8%,99% (active),97.9% (active),0%,99% (active),99% (active),10%,99% (active),99.1% (active)
